# From PubChem BioAssay (Tox21)
# Several values for one entry are separate records, joined by “and”; a condition that tells them apart may be missing. Equal entries are not always repeated. Inconclusive results are not listed. Where a call stands in place of a potency, no number is given. Activity calls are given as the source filed them. Unless noted, calls follow the shape of the dose curve; as a rule, active = well fitted cell-killing curve with a large enough effect in the repeat runs; inconclusive = weak or mixed curves; inactive = flat fitted curve, though single readings scatter.
# Test: qHTS assay to identify small molecule agonists of the progesterone receptor (PR) signaling pathway - cell viability counter screen (AID 1346799; calls by dose curve; also: nearly all actives have a fitted effect of over 45% in size)
# Details: PR-UAS-bla HEK293T viability, CellTiter-Glo luminescence, 16 h; series mostly up to 92.4 µM
# Method in brief: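 Using the same plates as the PR reporter screen, HEK293T PR-UAS-bla cells received compounds for 16 hr at 37C and were then lysed with CellTiter-Glo; luminescence was read 30 min later at room temperature.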
# Potency is read from the fitted curve at half-maximal effect.
row,SMILES,Potency
1,CC(C)(C)CC(C)(C)c1ccc(O)c(Cc2ccc(Cl)cc2Cl)c1,33.5 µM (active)
2,Nc1nc2ccccc2n1Cc1ccc(F)cc1,inactive
3,C[C@@H]1C[C@H]2[C@@H]3CCC4=CC(=O)C=C[C@]4(C)[C@@]3(Cl)[C@@H](O)C[C@]2(C)[C@@]1(OC(=O)c1ccco1)C(=O)CCl,inactive
4,O=[N+]([O-])c1cc([N+](=O)[O-])c2ccc(S(=O)(=O)O)cc2c1O,inactive
5,C[C@H](CCC(=O)O)[C@H]1CC[C@H]2[C@@H]3CC[C@@H]4C[C@H](O)CC[C@]4(C)[C@H]3CC[C@]12C,30.5 µM (active) and 38.6 µM (active)
6,CCOc1ccc2nc3cc(N)ccc3c(N)c2c1,inactive
7,Cc1ccc(O)c(C(C)(C)C)c1,inactive
8,C[n+]1cc2c3c(ccc2c2ccc4cc5c(cc4c21)OCO5)OCO3,3.26 µM (active)
9,CCCC(C)c1ccccc1O (stereo not given),inactive
10,OCCN1CCN(CC/C=C2/c3ccccc3Sc3ccc(C(F)(F)F)cc32)CC1,29.8 µM (active)
11,Clc1ccc(C(Cn2ccnc2)OCc2ccc(Sc3ccccc3)cc2)c(Cl)c1 (stereo not given),inactive
12,Cc1cc2c(cc1C(F)(F)F)N(C(=O)Nc1ccc(Oc3cccnc3C)nc1)CC2,inactive
13,CCN(C(=O)c1cc(C)cc(OC[C@H](C)Nc2ccncc2)c1)C(C)C,inactive
14,CCCCCCCCCCCC[N+](C)(C)CCCCCCCCCCCC,19.3 µM (active)
15,O=C(O)c1cc(O)c2c(c1)C(=O)c1cccc(O)c1C2=O,inactive

# Test: qHTS assay to identify small molecule antagonists of the TGF-beta/Smad signaling pathway - cell viability counter screen (AID 1346824); also: nearly all actives have a fitted effect of over 50% in size
# Details: SBE-bla HEK293T viability, CellTiter-Glo luminescence; series mostly up to 76.8 µM
# Method in brief: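 SBE-bla HEK 293T cells were plated overnight at 37 C, then given compounds in DMSO plus TGF-beta1 (added as 0.25 ng/mL solution) for 5 hr. After the bla read, CellTiter-Glo was added to the same wells and luminescence read after 30 min at room temperature.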
row,SMILES,Potency
1,CC(C)(C)CC(C)(C)c1ccc(O)c(Cc2ccc(Cl)cc2Cl)c1,21.3 µM (active)
2,Nc1nc2ccccc2n1Cc1ccc(F)cc1,inactive
3,CCCCC(CC)COC(=O)c1ccccc1C(=O)O (stereo not given),inactive
4,N/C(=N\N=C\c1ccc(Cl)cc1)N/N=C/c1ccc(Cl)cc1,inactive
5,CCOc1ccc2nc3cc(N)ccc3c(N)c2c1,inactive
6,O=C(Oc1ccccc1)c1ccccc1C(=O)Oc1ccccc1,inactive
7,C/C=C1/C(=O)C[C@H]2[C@@H]3CCC4=CC(=O)CC[C@]4(C)[C@H]3CC[C@]12C,inactive
8,CC1=NC(C)OC1C (stereo not given),inactive
9,C[n+]1cc2c3c(ccc2c2ccc4cc5c(cc4c21)OCO5)OCO3,4.65 µM (active)
10,CCCC(C)c1ccccc1O (stereo not given),inactive
11,CCOC(=O)c1nc(C(Cl)(Cl)Cl)n(-c2ccc(Cl)cc2Cl)n1,inactive
12,OCCN1CCN(CC/C=C2/c3ccccc3Sc3ccc(C(F)(F)F)cc32)CC1,inactive
13,CC(C)(C)C1CCC(CC2=C(O)c3ccccc3C(=O)C2=O)CC1 (stereo not given),inactive
14,Clc1ccc(C(Cn2ccnc2)OCc2ccc(Sc3ccccc3)cc2)c(Cl)c1 (stereo not given),inactive
15,CCN(C(=O)N(CC)c1ccccc1)c1ccccc1,inactive
16,CC1(C)CCC(C)(C)c2cc(C(=O)Nc3ccc(C(=O)O)cc3)ccc21,inactive
17,CN(C)CCCOC1(Cc2ccccc2)CCCCCC1,inactive
18,COc1cccc2c1C(=O)c1c(O)c3c(c(O)c1C2=O)C[C@@](O)(C(=O)CO)C[C@@H]3O[C@H]1C[C@H](N)[C@H](O[C@@H]2CCCCO2)[C@H](C)O1,inactive
19,CCCCCCCCCCCC[N+](C)(C)CCCCCCCCCCCC,43.6 µM (active)
20,CCCCN1C(=O)[C@@H]([C@H](O)C2CCCCC2)NC(=O)C12CCN(Cc1ccc(Oc3ccc(C(=O)O)cc3)cc1)CC2,inactive
21,CS(=O)(=O)CCNCc1ccc(-c2ccc3ncnc(Nc4ccc(OCc5cccc(F)c5)c(Cl)c4)c3c2)o1,inactive
22,O=C(O)c1cc(O)c2c(c1)C(=O)c1cccc(O)c1C2=O,inactive
23,O=CC=C(c1ccccc1)c1ccccc1,inactive
24,Oc1c(Cl)cc(Cl)c2cccnc12,inactive
25,CC(=O)S[C@@H]1CC2=CC(=O)CC[C@]2(C)[C@H]2CC[C@@]3(C)[C@@H](CC[C@@]34CCC(=O)O4)[C@H]12,inactive
